Results on eight compounds are retold here after PubChem BioAssay AID1212 (NMMLSC, 2008).

Values without a mark were called inactive. Calls of active or inactive are those of the source.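 Rule for the calls: active = blocks over 60% of fluorescent estradiol binding at 10 µM; inactive = the rest.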

In the assay the target is G-protein coupled estrogen receptor 1 (Homo sapiens) (UniProt Q99527). As to the kind of experiment: GPR30 competitive binders vs fluorescent estrogen, primary screen, cell-based, Cos7 GPR30-GFP, flow cytometry, 10 µM (AID 1212). The note with it: fluorescent estrogen competition, at 10 µM; stronger effect = higher value.
`CCNCC1(c2ccc(OC)c(OC)c2)CCCC1`: the inhibition is 7%. For the compound `COc1ccc(C2(CN)CCCC2)cc1`, the inhibition is 10%. With `N=c1c[n+](CCc2ccc(O)cc2)[n-]o1`, the compound was called inactive. As to `COc1cc2c(cc1OC)CC(C)(C)NC2`, the inhibition is 3%. As to `COc1ccc2[nH]cc(CCN=C(N)N)c2c1`, the compound was classed as inactive. Still for that read-out and setting: in the case of `CC1(C)CC(CCNCc2ccc3c(c2)OCO3)(Cc2ccccc2)CCO1` (stereo not drawn) it was “inactive”; in that of `O=C1C2CCN(CC2)C1Cc1ccc(O)cc1` (stereo not drawn), “inactive”; in that of `COc1ccc(C2(CN)CCCC2)cc1OC`, “inactive”.
